Growth data for 13 compounds are collected here from PubChem BioAssay (NCI).

Test systems include HCT-15 colon; HT29 colon; SNB-75 CNS; SNB-19 CNS; U251 CNS; PC-3 prostate; SK-MEL-5 melanoma; UACC-62 melanoma; LOX IMVI melanoma; SK-MEL-28 melanoma.
Holding throughout (assay): NCI-60 one-dose screen, 48 h (100 = growth as untreated, 0 = no growth, -100 = all killed)
Common to all, as to details: 10 µM

The panel holds about 83,000 compounds, 20% with a hit somewhere; the sample as a whole holds those more often.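 Testing used 96-well plates and a 48-hour single-concentration exposure. Example: -40 means 40% of the starting cells died.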 Unmarked numbers belong to inactive results. The source made the active and inactive calls. How the source made its calls: active means growth percent below 10; inactive means the rest.

Regarding `N#CCc1csc(Cc2ccccc2)n1`, the growth with HCT-15 colon is 109%; in the assay on HT29 colon, 98%; with SNB-75 CNS it was 101%; with SNB-19 CNS, 101%; in the assay on U251 CNS, 103%; in the assay on PC-3 prostate, 109%. The growth was 102% in the assay with SK-MEL-5 melanoma, 103% in the assay on UACC-62 melanoma, 95.9% with LOX IMVI melanoma and 108% in the assay on SK-MEL-28 melanoma.
Take `O=C(NCCCNS(=O)(=O)c1ccc(Cl)cc1)Nc1ccc(-n2cc(-c3ccncc3)c(-c3ccc(Cl)c(O)c3)n2)cc1`: the growth in the assay with HCT-15 colon was 36.1%; with HT29 colon, 0.25% (active); with SNB-75 CNS, 61.7%; in the assay on SNB-19 CNS, 51.1%; in the assay on U251 CNS it was 37.6%; with PC-3 prostate, 17.3%. Further, the growth in the assay on SK-MEL-5 melanoma is 2.07% (active); in the assay on UACC-62 melanoma it was 42.8%; in the assay with LOX IMVI melanoma, 24.1%; in the assay with SK-MEL-28 melanoma, 40.7%.
For the compound `CC(C)(C)OC(=O)CN1CCc2c(sc3ncnc(N/N=C/c4ccccc4Br)c23)C1`, the growth in the assay with HCT-15 colon was 37%; with HT29 colon it was 81.6%; in the assay with SNB-75 CNS, 52.6%; in the assay on SNB-19 CNS it was 81.2%; in the assay with U251 CNS, 77.9%; in the assay on PC-3 prostate, 47.9%. Besides, the growth is 55.1% in the assay on SK-MEL-5 melanoma, 39.5% with UACC-62 melanoma, 53.7% in the assay with LOX IMVI melanoma and 90.9% in the assay with SK-MEL-28 melanoma.
In the case of `CC(=O)N[C@H](C(=O)N[C@@H](CCCNC(=N)N)C(=O)N[C@@H](CCCCN)C(=O)N[C@@H](CCCNC(=N)N)C(=O)NC(C(=O)N[C@@H](CC(C)C)C(=O)N[C@@H](CCCNC(=N)N)C(=O)N[C@@]1(C)CCC/C=C\CCC[C@@](C)(C(=O)N[C@@H](CCCNC(=N)N)C(=O)N[C@@H](CCC(=O)O)C(=O)N[C@@H](CC(C)C)C(=O)N[C@H](C(=O)N[C@@H](CCC(=O)O)C(N)=O)C(C)C)NC(=O)[C@H](CCC(N)=O)NC(=O)[C@H](CC(C)C)NC(=O)[C@H](CC(C)C)NC1=O)[C@@H](C)O)C(C)C` (stereo not given in full), the growth in the assay with HCT-15 colon is 16.2%; in the assay with HT29 colon it was 26.9%; in the assay on SNB-75 CNS, -16.4% (active); with SNB-19 CNS, 31.7%; in the assay on U251 CNS, -35.7% (active); in the assay on PC-3 prostate, -75.5% (active). Further, the growth with SK-MEL-5 melanoma is -83.9% (active); with UACC-62 melanoma it was -68.1% (active); in the assay on LOX IMVI melanoma, 33.2%; in the assay on SK-MEL-28 melanoma, -37.7% (active).
Take `COc1cc2cc(Oc3ccc(NC(=O)Nc4cccc(C(F)(F)F)c4)cc3)c(C)nc2cc1OC`: the growth with HCT-15 colon was 15.2%; in the assay on HT29 colon, 6.55% (active); in the assay on SNB-75 CNS, 13%; with SNB-19 CNS it was 31.4%; in the assay on U251 CNS it was -85.7% (active); with PC-3 prostate, 0.0827% (active). The growth in the assay on SK-MEL-5 melanoma was -86.1% (active); in the assay on UACC-62 melanoma it was 14.5%; with LOX IMVI melanoma, 9.78% (active); in the assay with SK-MEL-28 melanoma, 26.7%.
Turning to `CCCCN1C(=O)CC(SC2CC(=O)N(CCCC)C2=O)C1=O` (stereo not given), the growth in the assay on HCT-15 colon is 120%; in the assay on HT29 colon, 76.1%; in the assay on SNB-75 CNS, 87.4%; with SNB-19 CNS it was 99.5%; in the assay on U251 CNS, 107%; in the assay on PC-3 prostate, 99.4%. Besides, the growth in the assay on SK-MEL-5 melanoma is 104%; in the assay on UACC-62 melanoma, 96.6%; in the assay with LOX IMVI melanoma, 95%; in the assay on SK-MEL-28 melanoma, 121%.
On to `COc1ccc2c(c1)OC(N)=C(C#N)C2c1cc(OC)c(OC)c(OC)c1` (stereo not given), for which the growth with HCT-15 colon was 14.2%; in the assay with HT29 colon, 0.78% (active); in the assay on SNB-75 CNS, 44.7%; with SNB-19 CNS, 44.7%; in the assay with U251 CNS, 6.72% (active); with PC-3 prostate, 19.7%. The growth with SK-MEL-5 melanoma was -46.2% (active); in the assay on UACC-62 melanoma it was 39%; with LOX IMVI melanoma, 12.7%; in the assay with SK-MEL-28 melanoma, 62.7%.
`O=C1Cc2cc(CCN3CCN(c4nsc5ccccc45)CC3)c(Cl)cc2N1`: the growth was 85.1% with HCT-15 colon; 90.1% in the assay with HT29 colon; 78.8% in the assay on SNB-75 CNS; 94.1% in the assay with SNB-19 CNS; 94.7% in the assay with U251 CNS; 72.3% with PC-3 prostate. The growth is 92% in the assay with SK-MEL-5 melanoma, 84.8% in the assay with UACC-62 melanoma, 96.8% in the assay on LOX IMVI melanoma and 90.3% in the assay on SK-MEL-28 melanoma.
Turning to `NC(N)=N/N=C(\N=Nc1ccccc1)c1ccc(Cl)cc1`, the growth in the assay with HCT-15 colon is 22.1%; in the assay with HT29 colon, 21.2%; with SNB-75 CNS, 60.6%; with SNB-19 CNS, 81.9%; in the assay on U251 CNS it was 36.3%; with PC-3 prostate, 25.1%. Besides, the growth is 65.1% with SK-MEL-5 melanoma, -29.6% (active) with UACC-62 melanoma, -7.27% (active) in the assay on LOX IMVI melanoma and 75.3% in the assay with SK-MEL-28 melanoma.
For `O=C(CCl)Oc1ccc(OC(=O)CCl)cc1`, the growth is 94.1% in the assay with HCT-15 colon; 99.9% with HT29 colon; 75.3% in the assay on SNB-75 CNS; 104% in the assay on SNB-19 CNS; 101% in the assay on U251 CNS; 89.4% with PC-3 prostate. The growth with SK-MEL-5 melanoma was 82.2%; with UACC-62 melanoma, 85%; in the assay on LOX IMVI melanoma, 89.3%; with SK-MEL-28 melanoma it was 104%.
For the compound `S=C(NCc1ccccc1)NCc1ccccc1`, the growth in the assay on HCT-15 colon was 107%; in the assay with HT29 colon, 97%; in the assay on SNB-75 CNS, 82.2%; with SNB-19 CNS, 95.1%; with U251 CNS, 91.6%; with PC-3 prostate, 84.3%. The growth with SK-MEL-5 melanoma is 98.3%; in the assay on UACC-62 melanoma, 102%; with LOX IMVI melanoma, 95.6%; in the assay with SK-MEL-28 melanoma, 107%.
For `CS(=O)(=O)c1nccc(-c2c(-c3cccc(OCCN4CCOCC4)c3)nc3sccn23)n1`, the growth in the assay on HCT-15 colon is 81.8%; with HT29 colon it was 66.9%; in the assay on SNB-75 CNS it was 75.9%; with SNB-19 CNS, 82.5%; in the assay with U251 CNS it was 86.6%; in the assay with PC-3 prostate, 77.9%. Moreover, the growth in the assay with SK-MEL-5 melanoma was 84.5%; in the assay with UACC-62 melanoma it was 89.1%; in the assay with LOX IMVI melanoma, 91.3%; in the assay on SK-MEL-28 melanoma, 99.3%.
Turning to `COc1ccc(C2CC(c3cccs3)=NN2c2ccc(S(N)(=O)=O)cc2)cc1` (stereo not given), the growth in the assay with HCT-15 colon is 84.3%; in the assay on HT29 colon, 86.8%; in the assay on SNB-75 CNS, 70.7%; in the assay on SNB-19 CNS, 77.4%; with U251 CNS, 78%; in the assay on PC-3 prostate it was 49.9%. Further, the growth in the assay on SK-MEL-5 melanoma was 60.8%; in the assay with UACC-62 melanoma, 42.8%; in the assay on LOX IMVI melanoma it was 102%; in the assay with SK-MEL-28 melanoma, 63.2%.
